DRD3 antagonist = qHTS of D3 Dopamine Receptor Antagonist: qHTS; D(3) dopamine receptor (Homo sapiens), P35462; D3R cells, DiscoveRx beta-arrestin luminescence, antagonist mode; hits give low values; max response, negative = inhibition, %; hit rate 2.5% among 360,000; AID 652054, 2013; in the data active means max response below about -50%; inconclusive means no clear call, values can overlap the other calls
Target sequence (P35462 whole entry, looked up): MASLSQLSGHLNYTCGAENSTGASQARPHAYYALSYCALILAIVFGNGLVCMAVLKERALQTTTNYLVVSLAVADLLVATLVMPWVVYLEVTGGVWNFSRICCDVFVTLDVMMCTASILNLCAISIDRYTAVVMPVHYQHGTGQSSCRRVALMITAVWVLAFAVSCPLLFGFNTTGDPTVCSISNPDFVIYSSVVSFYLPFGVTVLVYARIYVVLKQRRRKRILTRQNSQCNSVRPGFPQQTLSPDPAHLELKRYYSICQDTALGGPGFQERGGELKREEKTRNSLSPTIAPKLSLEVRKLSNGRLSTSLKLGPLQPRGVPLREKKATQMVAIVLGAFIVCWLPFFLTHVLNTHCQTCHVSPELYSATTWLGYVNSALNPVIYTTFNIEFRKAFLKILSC
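Cells expressing the human receptor were seeded at 1500 cells/well, incubated overnight at 37 degrees C in 5% CO2, then exposed to library compounds with dopamine controls for 90 minutes at 37 degrees C before luminescent detection.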
GLP1R cytotox = qHTS of GLP-1 Receptor Inverse Agonists: Cytotox Screen. HEK293 cAMP-luciferase reporter cells, luminescence, 24 h. hit rate 0.13% among 410,000. Potency, µM (top dose mostly 38.3 µM), most hits filed as inhibitors. AID 624418, 2012;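 further: loss of luciferase light is scored as toxicity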
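MLSMR compounds, 24 hr on cells at 37 deg C/5% CO2; luminescence after luciferase reagent (12 min RT). Inhibition counted as the undesired cytotoxic outcome.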
GLP-1R inv ag = qHTS of GLP-1 Receptor Inverse Agonists (Inhibition Mode) | Glucagon-like peptide 1 receptor (Homo sapiens), P43220 | HEK293 GLP-1R CRE-luciferase, luminescence, 24 h; GLP-1R form is constitutively active | Potency, µM (top dose mostly 38.3 µM), usual class: inhibitors | hit rate 1.6% among 410,000 | AID 624417, 2012; further: nearly all actives have a fitted effect of over 55% in size
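Assay principle: reduced luminescence from a cAMP-responsive reporter in HEK293 cells co-expressing a constitutively active GLP-1R. Conditions: 24 hr compound incubation, 37 deg C, 5% CO2.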
DRD3 agonist = qHTS of D3 Dopamine Receptor Agonist: qHTS. D(3) dopamine receptor (Homo sapiens), P35462. D3R DiscoveRx beta-arrestin cells, luminescence, 90 min. max activation, %. hit rate 0.58% among 410,000. AID 652048, 2013; in the data active means max activation above about 30%
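Agonist-mode cell screen: cells plated at 1500/well and incubated overnight at 37 °C, then exposed to library compounds for 90 min at 37 °C. Detection reagent was added for 30–60 min at room temperature, and luminescence was read.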
GLP1R ag = qHTS of GLP-1 Receptor Agonists | Glucagon-like peptide 1 receptor (Homo sapiens), P43220 | HEK293 GLP-1R CRE-luciferase, luminescence, 4-6 h; cells express a hypersensitive GLP-1R form | Potency, µM (top dose mostly 45.6 µM), usual class: activators | hit rate 0.007% among 380,000 | AID 624172, 2012
ClpP mod = qHTS Assay for Activators of ClpP. Potency, µM (titrated, usually from 57.5 µM). hit rate 1.9% among 340,000. purified B. subtilis ClpP, FRET peptide cleavage, 20 min; active means well fitted falling curve with a large enough effect; inconclusive means small, poorly fitted or top-dose-only effect; inactive means no such curve, though single readings can be large or run the other way; further: the source files actives as falling curves though it sought activators and does not explain the sign; nearly all actives have a fitted effect of over 65% in size
Target sequence (P80244 whole entry, looked up): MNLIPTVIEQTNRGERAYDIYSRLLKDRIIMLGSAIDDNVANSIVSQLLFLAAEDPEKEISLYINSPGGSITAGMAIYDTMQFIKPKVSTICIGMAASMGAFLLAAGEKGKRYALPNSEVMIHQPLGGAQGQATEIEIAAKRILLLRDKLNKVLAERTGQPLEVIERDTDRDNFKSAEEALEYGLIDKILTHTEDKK
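Purified B. subtilis ClpP, 10 microg/mL final in Tris/HCl pH8 with KCl, BSA, glycerol and Tween-20, cleaved an Abz/nitrotyrosine-quenched decapeptide. Fluorescence (ex 320, em 430) was read at 0 and 20 min at room temperature. Delta was normalized to 5.8 microM ADEP and DMSO/no-enzyme controls.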
Numbers stand for hits. Only some compounds are listed: those with a hit (about 5.7% of all), similar ones and a draw of the others. Unless noted, the call rests on the fitted dose curve; in most records, active means well fitted curve in the direction sought with a large enough effect; inconclusive means small, poorly fitted or top-dose-only effect, or another doubt; inactive means no such curve, though single readings can be large; an effect the other way counts as inactive or inconclusive.

For COc1ccc(S(=O)(=O)Nc2cccc(S(=O)(=O)N(C)C)c2)cc1[N+](=O)[O-] the results were DRD3 antagonist inactive, GLP1R cytotox inactive, GLP-1R inv ag inactive, DRD3 agonist inactive, GLP1R ag inactive and ClpP mod inactive.
Screening CCc1ccccc1NC(=O)CN1C(=O)CCc2cc(S(=O)(=O)N3CCCCC3)ccc21 returned GLP1R cytotox inactive, GLP-1R inv ag inactive, DRD3 agonist inactive and ClpP mod inactive.
`CCOC(=O)N1CCC(NC(=O)CC(NS(=O)(=O)c2ccc(Cl)cc2)c2ccco2)CC1` (stereo unspecified) gave DRD3 antagonist inactive, GLP1R cytotox inactive, GLP-1R inv ag inactive, DRD3 agonist inactive, GLP1R ag inactive and ClpP mod 32µM.
`COc1ccc(NC(=O)c2cc(C3CCCCN3C(=O)OCc3ccccc3)on2)c(C)c1` (stereo unspecified) gave DRD3 antagonist inactive, GLP1R cytotox inactive, GLP-1R inv ag inconclusive, DRD3 agonist inactive, GLP1R ag inactive and ClpP mod inactive.
Screening COc1ccc(OC)c(CNC(=O)C2CCCCN2S(=O)(=O)c2ccc(F)cc2)c1 (stereo unspecified) returned GLP1R cytotox inactive, GLP-1R inv ag inconclusive, DRD3 agonist inactive and ClpP mod inactive.
Screening O=C(C1CCC(Cn2c(=O)c3sccc3n(Cc3ccccc3F)c2=O)CC1)N1CCOCC1 (stereo unspecified) returned GLP1R cytotox inactive, GLP-1R inv ag inactive, DRD3 agonist inactive and ClpP mod inactive.
`C(=C\c1ccccc1)/CN1CCN(C(c2cc3ccccc3o2)c2nnnn2C2CCCC2)CC1` (stereo unspecified) gave DRD3 antagonist -98, GLP1R cytotox inactive, GLP-1R inv ag inactive, DRD3 agonist inactive, GLP1R ag inactive and ClpP mod inactive.
For CCOc1cccc(NC(=O)C2CC(=O)N(CC)C(=Nc3ccc(F)cc3)S2)c1 (stereo unspecified) the results were GLP1R cytotox inactive, GLP-1R inv ag inconclusive, DRD3 agonist inactive, GLP1R ag inactive and ClpP mod inactive.
For O=C(Nc1cccc(Nc2ccccc2)c1)c1cnn2c1NC(=C1CC1)C=C2C(F)F the results were ClpP mod inactive.
`Nc1c(C(=O)Nc2ccccc2F)sc2nc(-c3ccco3)ccc12` gave DRD3 antagonist inactive, GLP1R cytotox inactive, GLP-1R inv ag inactive, DRD3 agonist inactive, GLP1R ag inactive and ClpP mod 28.2µM.
CCCC1C(C#N)=C(N)Oc2cc(C)n(C)c(=O)c21 (stereo unspecified) was read as DRD3 antagonist inactive, GLP1R cytotox inactive, GLP-1R inv ag inactive, DRD3 agonist inactive, GLP1R ag inactive and ClpP mod 32µM.
CCN(CC)C(=O)C1CCN(Cc2ccc(OCc3ccccc3)cc2)CC1 was read as DRD3 antagonist inactive, GLP1R cytotox inactive, GLP-1R inv ag inactive, DRD3 agonist inactive, GLP1R ag inactive and ClpP mod inactive.
Screening COc1ccc(C(=O)Nc2nnc(S(=O)(=O)N(C)c3ccc(Cl)cc3)s2)cc1OC returned GLP1R cytotox inactive, GLP-1R inv ag inactive, DRD3 agonist inactive and ClpP mod inactive.
For CN(C)S(=O)(=O)N(CC(=O)N1CCOCC1)c1ccccc1 the results were DRD3 antagonist -52, GLP1R cytotox inactive, GLP-1R inv ag inactive, DRD3 agonist inactive, GLP1R ag inactive and ClpP mod inactive.
`CCN(CC)CC#CCC(C)(c1ccccc1)c1ccccc1` gave DRD3 antagonist -55.1, GLP1R cytotox inactive, GLP-1R inv ag inconclusive, DRD3 agonist inactive, GLP1R ag inactive and ClpP mod inactive.
Screening CS(=O)(=O)c1ccc2nnn(OCC(=O)Nc3ccc(Br)cc3Br)c2c1 returned DRD3 antagonist inactive, GLP1R cytotox inactive, GLP-1R inv ag 10µM, DRD3 agonist inactive and GLP1R ag inactive.
Screening O=C(CSc1nc2nc(-c3cccs3)cc(C(F)(F)F)c2c(=O)[nH]1)NCc1ccco1 returned DRD3 antagonist inactive, GLP1R cytotox inactive, GLP-1R inv ag inactive, DRD3 agonist inactive, GLP1R ag inactive and ClpP mod 8.9µM.
CCOC(=O)c1c(NC(=O)COc2ncnc3sccc23)sc2c1CCC2 was read as DRD3 antagonist inactive, GLP1R cytotox inactive, GLP-1R inv ag inactive, DRD3 agonist 35, GLP1R ag inactive and ClpP mod inactive.
`C#CCN(C[C@@H]1[C@@H](OC(=O)NCC2CCCCC2)[C@@H](OC(=O)NCC2CCCCC2)Cn2c(=O)ccc(=O)n21)S(=O)(=O)c1ccc(C)cc1` gave DRD3 antagonist -81, GLP1R cytotox inconclusive, GLP-1R inv ag 2.5µM, DRD3 agonist inactive, GLP1R ag inactive and ClpP mod inactive.
For CCOC(=O)c1cc(-c2ccccc2)n(CCCC(=O)Nc2cccc(C)c2)c1C the results were GLP1R cytotox inactive, GLP-1R inv ag inconclusive, DRD3 agonist inactive and ClpP mod inactive.
For CCC(=O)Nc1ccccc1-c1nc2ccccc2n(CC(=O)c2ccc(Cl)cc2)c1=O the results were GLP1R cytotox inactive, GLP-1R inv ag inactive, DRD3 agonist inactive and ClpP mod inactive.
`COC(=O)C[C@H]1C=C[C@@H](NC(=O)c2ccncc2)[C@@H](CO)O1` gave DRD3 antagonist inactive, GLP1R cytotox inactive, GLP-1R inv ag inactive, DRD3 agonist inactive and ClpP mod inactive.
For CC(=O)c1ccc(Nc2ccc([N+](=O)[O-])c3nonc23)cc1 the results were DRD3 antagonist inactive, GLP1R cytotox inactive, GLP-1R inv ag inactive, DRD3 agonist inactive, GLP1R ag inactive and ClpP mod inactive.
For Cc1ccc(CNC(=O)CN2C(=O)COc3ccccc32)cc1 the results were GLP1R cytotox inactive, GLP-1R inv ag inactive, DRD3 agonist inactive and ClpP mod inactive.
Screening COc1ccccc1C(=O)Nc1ccc(Oc2ncnc3sc(-c4ccccc4)cc23)cc1 returned DRD3 antagonist inactive, GLP1R cytotox inactive, GLP-1R inv ag inactive, DRD3 agonist inactive, GLP1R ag inactive and ClpP mod 10µM.
O=C(N/N=C/c1ccco1)C1CC1(c1ccccc1)c1ccccc1 (stereo unspecified) was read as DRD3 antagonist inactive, GLP1R cytotox inactive, GLP-1R inv ag 10µM, DRD3 agonist inactive, GLP1R ag inactive and ClpP mod inactive.
O=C(NCc1ccccc1Cl)c1cc2cccc3c2n1CCS3 was read as GLP1R cytotox inactive, GLP-1R inv ag inconclusive, DRD3 agonist inactive and ClpP mod 28µM.
